High-throughput results as filed in PubChem BioAssay.
ATXN2 expr inh = Primary qHTS for Inhibitors of ATXN expression | HEK-293 ATXN2-luciferase reporter, luminescence, 24 h | Potency, µM (top dose mostly 57 µM), hits mostly inhibitors | hit rate 0.72% among 360,000; further: nearly all actives have a fitted effect of over 55% in size
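qHTS (up to 57 uM final) was run with 24 h compound exposure of reporter cells at 37 °C. Each well was multiplexed: SteadyGlo luminescence measured ATXN2-luciferase expression after a fluorogenic Gly-Phe-AFC viability readout (25 uM final).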
S2 tox = Viability Counterscreen for Primary qHTS for Inhibitors of ATXN expression | hit rate 0.49% among 400,000 | S2 cells (HEK-293 line with an ATXN2-luciferase reporter) viability, CellTiter-Fluor protease fluorescence, 24 h | AID 651635, 2014 | Potency, µM (titrated, usually from 56.7 µM), hits mostly cytotoxic; further: nearly all actives have a fitted effect of over 40% in size
D3 ag = qHTS of D3 Dopamine Receptor Agonist: qHTS; D3R DiscoveRx beta-arrestin cells, luminescence, 90 min; hit rate 0.58% among 410,000; AID 652048, 2013; D(3) dopamine receptor (Homo sapiens), P35462; max activation, %; in the data active means max activation above about 30%
Target sequence (P35462 whole entry, looked up): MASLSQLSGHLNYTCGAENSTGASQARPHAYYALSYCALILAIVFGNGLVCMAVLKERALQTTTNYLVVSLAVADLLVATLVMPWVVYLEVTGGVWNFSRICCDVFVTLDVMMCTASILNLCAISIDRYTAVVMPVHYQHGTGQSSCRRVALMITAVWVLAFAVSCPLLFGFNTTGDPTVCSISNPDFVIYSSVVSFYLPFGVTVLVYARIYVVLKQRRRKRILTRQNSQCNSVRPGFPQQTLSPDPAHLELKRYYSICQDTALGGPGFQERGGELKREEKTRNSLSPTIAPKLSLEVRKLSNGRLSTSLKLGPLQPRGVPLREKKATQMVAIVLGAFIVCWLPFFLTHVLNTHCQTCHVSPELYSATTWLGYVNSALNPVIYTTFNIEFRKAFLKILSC
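Agonist-mode cell screen: cells plated at 1500/well and incubated overnight at 37 °C, then exposed to library compounds for 90 min at 37 °C. Detection reagent was added for 30–60 min at room temperature, and luminescence was read.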
D3 antag = qHTS of D3 Dopamine Receptor Antagonist: qHTS. D(3) dopamine receptor (Homo sapiens), P35462. D3R cells, DiscoveRx beta-arrestin luminescence, antagonist mode; hits give low values. max response, negative = inhibition, %. hit rate 2.5% among 360,000; in the data active means max response below about -50%; inconclusive means no clear call, values can overlap the other calls
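Cells expressing the human receptor were seeded at 1500 cells/well, incubated overnight at 37 degrees C in 5% CO2, then exposed to library compounds with dopamine controls for 90 minutes at 37 degrees C before luminescent detection.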
IL-1B inflam inh = qHTS for Inhibitors of Inflammasome Signaling: IL-1-beta AlphaLISA Primary Screen | hit rate 4.7% among 360,000 | THP-1 LPS/ATP IL-1B secretion, AlphaLISA, 16 h; hits give low values | activity change, % at 57.5 µM; in the data active means activity change below about -50%; inconclusive means mostly about -30% to -49%
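THP-1 cells pretreated 1 hr with compounds (up to 57.5 uM final), then stimulated with LPS (250 ng/mL final) plus ATP (1.25 mM final); secreted IL-1B measured by AlphaLISA after 16 hr, decreased signal indicating inhibition.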
Integrin act MD = qHTS for Activators of Integrin-Mediated Alleviation for Muscular Dystrophy; alpha7betagal myoblasts, beta-gal FDG fluorescence, 48 h; Potency, µM (doses to about 38.3 µM), usual class: activators; hit rate 0.064% among 350,000; further: nearly all actives have a fitted effect of over 60% in size
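Alpha7betagal+/- myoblasts (passage 13) were plated 16-24 hr, then exposed to compounds (1:260 dilution of DMSO stock) for 48 hours at 37C. After MPER lysis, β-galactosidase reporter activity was read as FDG fluorescence (ex 480/em 540) after 30 minutes.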
Large screens that a line does not name were inactive. A selection: hits, their analogues and other compounds. The true share with any hit is near 7%. Unless noted, the call rests on the fitted dose curve; in most records, active means well fitted curve in the direction sought with a large enough effect; inconclusive means small, poorly fitted or top-dose-only effect, or another doubt; inactive means no such curve, though single readings can be large; an effect the other way counts as inactive or inconclusive.

CCN(CC)C(=O)C1CCCN(c2ncnc3c2cnn3-c2ccc(Cl)cc2)C1 (stereo not drawn)	ATXN2 expr inh 13µM, S2 tox inconclusive, IL-1B inflam inh -54
O=C(NC(c1ccccc1)c1ccc2ccccc2n1)C1CCN(CCOc2ccc(Cl)cc2Cl)CC1 (stereo not drawn)	ATXN2 expr inh inconclusive, IL-1B inflam inh inconclusive (no result: Integrin act MD)
COc1cc(/C=C/C(=O)c2ccc3c(c2)OCO3)cc(OC)c1OC	ATXN2 expr inh inconclusive, S2 tox inconclusive, IL-1B inflam inh -97
Cc1ccc(NC(=O)CN(C)C(=O)Cn2ccsc2=N)cc1	none
CC[C@@]1(O)C(=O)OCc2c1cc1n(c2=O)Cc2c-1nc1ccccc1c2/C=N/OC(C)(C)C	ATXN2 expr inh 0.0005µM (no result: D3 ag, D3 antag, IL-1B inflam inh, Integrin act MD)
COc1ccc(CCN2C(=O)CSC2=S)cc1OC	ATXN2 expr inh inconclusive, S2 tox 22.4µM, IL-1B inflam inh -73.2
O=[N+]([O-])c1cc(S(=O)(=O)NCCCN2CCOCC2)ccc1Cl	IL-1B inflam inh -64
CCOC(=S)SCc1cn2ccc(C)cc2n1	S2 tox inconclusive, D3 antag inconclusive, IL-1B inflam inh -57
Cc1ccccc1NC(=O)Cc1c[nH]c2ccccc12	none (no result: ATXN2 expr inh)
CCn1cnc2c1c(=O)n(Cc1cccc(Br)c1)c(=O)n2Cc1ccccc1	D3 ag 35
CC(=O)N1CCc2cc(C(=O)CN3CCN(c4ccccn4)CC3)ccc21	D3 ag 67.9
Oc1c(C(Nc2ccccn2)c2cccnc2)cc(Cl)c2cccnc12 (stereo not drawn)	ATXN2 expr inh 22µM, D3 antag -121
CNCC(C)COc1ccccc1OCc1ccccc1 (stereo not drawn)	none
CC1(C)C2CC[C@]1(C)C(=O)N(CCCCN1CCN(c3ccccn3)CC1)C2=O	D3 ag 80
O=C(COC(=O)c1ccc2c(c1)OCO2)Nc1ccccc1F	none (no result: ATXN2 expr inh)
COC(=O)c1ccc(NC(=O)Nc2ccc(F)cc2F)cc1	IL-1B inflam inh -53.1
CCN1C(=O)/C(=C\c2cccs2)C(C(=O)OC)=C1C	D3 antag inconclusive
COc1ccc(Br)cc1/C=C/C(=O)Nc1ccc(C)cc1	D3 antag -75, IL-1B inflam inh -67
CCOC(=O)N1CCN(Cc2cc(Cl)c3cccnc3c2O)CC1	ATXN2 expr inh 3.5µM, S2 tox inconclusive, D3 antag -55
Cc1ccc(NC(=O)c2sccc2C)cc1S(=O)(=O)N(C)C	none
Cn1c(C(=O)NCCN2CCOCC2)cc2sccc21	D3 antag -63
Cc1ccc(S(=O)(=O)N2CCC(C(=O)Nc3cccnc3)CC2)cc1	none
COc1ccc(CN2CCN(CCCCOc3ccc(Cl)cc3)CC2)c(OC)c1OC	ATXN2 expr inh inconclusive, S2 tox inconclusive, D3 antag inconclusive, IL-1B inflam inh -61
CN1CCN(S(=O)(=O)c2ccccc2)C(c2ccccc2)C1 (stereo not drawn)	none
CCCCC[C@H](O)/C=C/[C@@H]1[C@@H](C/C=C\CCCC(=O)OC)[C@@H](O)C[C@H]1O	none (no result: Integrin act MD)
COC(=O)[C@H](C(C)C)N(Cc1ccccc1)S(=O)(=O)CCN1CCCC1	D3 antag -59.5
O=C(Nc1cc(-c2nc3ccccc3o2)ccc1Cl)c1cccc2c(Cl)cccc12	none (no result: D3 antag, IL-1B inflam inh, Integrin act MD)
Cc1ccc(NC(=O)c2ccc3c(c2)OCCO3)cc1C	ATXN2 expr inh inconclusive, IL-1B inflam inh -50
Cc1ccc(Nc2c(-c3ccccn3)nc3ccc(C)cn23)cc1	S2 tox inconclusive, D3 antag -78.1 (no result: ATXN2 expr inh)
Cc1sc(N)nc1C12CC3CC(CC(C3)C1)C2	IL-1B inflam inh -52
Cc1cc([N+](=O)[O-])ccc1NCc1ccccc1	IL-1B inflam inh -79
COc1ccc(C(CNC(=O)c2ccc(Cl)s2)N2CCOCC2)cc1 (stereo not drawn)	none
COc1ccccc1-c1cc2nc(NCCc3ccc(S(N)(=O)=O)cc3)ccn2n1	IL-1B inflam inh -67.8 (no result: Integrin act MD)
O=C(NCc1ccccc1)c1c(Cl)nc(Cl)c(Cl)c1Cl	D3 antag inconclusive, IL-1B inflam inh -107 (no result: S2 tox)
CC(C)CNc1nc(=S)nc(N(C)C)[nH]1	none
CC(C)c1ccc(C(=O)N2CCCC(c3cc(C(=O)NCc4ccccc4)no3)C2)cc1 (stereo not drawn)	none (no result: Integrin act MD)
c1ccc(CSc2ncn[nH]2)nc1	none
COc1ccc(CCNc2nc(SCc3ccc(F)cc3)nc3ccccc23)cc1OC	none (no result: ATXN2 expr inh, S2 tox, D3 antag, IL-1B inflam inh, Integrin act MD)
O=c1[nH]ncc2c3ccccc3n(Cc3ccccc3)c12	none
CCC(=O)NC(c1ccccc1OC)c1ccc2cccnc2c1O (stereo not drawn)	ATXN2 expr inh inconclusive, S2 tox inconclusive
COc1ccc(C2C(C#N)=C3NC(=O)c4c(sc5c4CCCCC5)N3C3=C2C(=O)CC(C)(C)C3)cc1 (stereo not drawn)	S2 tox inconclusive, D3 antag -87
O=C(CCN1CCN(c2ccccc2)CC1)NNC(=O)c1cccc2ccccc12	S2 tox inconclusive, D3 ag 53
CCCCOC(=O)Cn1c(=O)n(CC(=O)OCCCC)c2ccccc21	none
COc1ccccc1NS(=O)(=O)c1cccc(C(=O)N(C)Cc2cccs2)c1	none
COc1cccc(Nc2cc(C)c3ccccc3n2)c1	IL-1B inflam inh -54.6
